Pol kappa inh-1 – DNA polymerase kappa (human) inhibition. Q9UBT6. purified Pol kappa, fluorescent DNA synthesis assay, 10 min. 0.53% of 400,000 active. Potency, µM (titrated, usually from 107 µM), without a hit: at the highest dose activity, negative = inhibition, hits mostly inhibitors; also: potency is read from the fitted curve at half-maximal effect; % is scaled to controls: 0 for no effect and ±100 for the full control effect
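First, compounds were pin-transferred onto 10 nM Pol kappa. After 15 min at room temperature, substrate was added to 50 nM final. Fluorescence was then measured kinetically at 0 and 10 min.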
POLI inh – inhibitors of human DNA polymerase iota. Q9UNA4. Pol iota fluorescent replication assay, 10 min. Potency, µM (highest dose often 115 µM), for inactives: at the highest dose activity, negative = inhibition, most hits filed as inhibitors. 1% of 390,000 active; also: potency is read from the fitted curve at half-maximal effect
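Pol iota at 10 nM preincubated 15 min with compounds at room temperature; reaction started with fluorescent substrate, 50 nM final. Fluorescence read kinetically at 0 and 10 min; buffer-only wells as negative control.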
Pol eta inh-1 – blocks human DNA polymerase eta activity; recombinant Pol eta, fluorescent DNA replication assay; Potency, µM (top dose mostly 114 µM), without a hit: top-dose activity change, negative = inhibition, hits mostly inhibitors; 1.2% of 390,000 active; also: potency is read from the fitted curve at half-maximal effect; % is scaled to controls: 0 for no effect and ±100 for the full control effect
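Pol eta (10 nM) was preincubated with compounds for 15 min at room temperature, after which fluorescent replication substrate (50 nM final) was added to start the reaction. Fluorescence was read kinetically at 0 and 10 min.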
POLB inh – DNA polymerase beta (human) inhibition. P06746. Pol beta primer extension/strand displacement, fluorescence kinetic. Potency, µM (doses to about 114 µM), for the others: at the top dose activity change, negative = inhibition, usual class: inhibitors. 1.3% of 340,000 active. AID 485314; also: potency is read from the fitted curve at half-maximal effect; % is scaled to controls: 0 for no effect and ±100 for the full control effect
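Pol beta (10 nM) and compounds were preincubated 15 min at room temperature, then 50 nM substrate (final) started primer extension/strand displacement. Reads were taken at 0 and 10 min; concentration-response data were fitted to a four-parameter Hill equation.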
PI4K2A block – inhibitors of human PI4K2A; Q9BTU6; purified PI4K2A, ADP-Glo luminescence, 1 h; hits give low values; activity change, negative = inhibition, % at 76.9 µM; 0.13% of 420,000 active; in the data active = activity change below about -50%; inconclusive = mostly about -30% to -49%;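 also: -100% = wells without enzyme as full effect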
Target sequence (Q9BTU6 whole entry, looked up): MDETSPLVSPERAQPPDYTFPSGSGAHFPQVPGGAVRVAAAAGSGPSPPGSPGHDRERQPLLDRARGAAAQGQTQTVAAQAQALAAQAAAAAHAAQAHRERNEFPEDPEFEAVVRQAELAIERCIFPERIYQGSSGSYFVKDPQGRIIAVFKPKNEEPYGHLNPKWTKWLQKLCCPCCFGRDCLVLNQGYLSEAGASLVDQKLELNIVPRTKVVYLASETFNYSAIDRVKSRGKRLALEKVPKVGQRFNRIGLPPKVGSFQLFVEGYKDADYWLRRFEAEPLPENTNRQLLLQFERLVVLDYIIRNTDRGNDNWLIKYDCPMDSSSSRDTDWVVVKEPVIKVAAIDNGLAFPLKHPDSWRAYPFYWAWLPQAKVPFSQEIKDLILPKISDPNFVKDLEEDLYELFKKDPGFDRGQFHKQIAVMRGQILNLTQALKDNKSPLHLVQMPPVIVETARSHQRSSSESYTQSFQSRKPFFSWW
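ADP-Glo luminescence measured ADP generated by PI4K2A enzyme (4 ug/mL before mixing) with 1.2 mM PI substrate (pre-mix) and 300 microM ATP (pre-mix). Tris pH7.5 buffer with MgCl2, Triton X-100; 1 h reaction at ambient temperature.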
PI5P4K alpha inh – PI5P4K alpha (human) kinase inhibition. max response, %. AID 652105. 1.2% of 330,000 active. PI5P4Kalpha enzyme, ADP-Glo luminescence, 60 min; hits give low values; active = max response of -50% or lower; inconclusive = between -30% and -50%; inactive = -30% or higher; also: value at the top dose of about 77 µM; % is scaled to controls: 0 for no effect and ±100 for the full control effect
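ADP-Glo luminescence end-point read after a 60 min room-temperature kinase reaction of PI5P4Kalpha plus substrate, initiated with ATP at 5 microM final. Buffer: 0.038 M HEPES pH 7.4, EGTA, 0.1% CHAPS, 5% DMSO.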
GALK confirm – galactokinase (human) inhibition, confirmation. Potency, µM (highest dose often 115 µM), for inactives: at the highest dose activity, negative = inhibition, actives largely listed as inhibitors. purified GALK, Kinase-Glo ATP depletion luminescence. shares compounds with Pol eta inh-1. AID 2015. 70% of 150 active
GALK redox cs – redox cycling activity in phenol red-HRP assay. shares compounds with Pol eta inh-1. Phenol red-HRP H2O2 redox cycling, absorbance 600 nm. Potency, µM (series often up to 115 µM), for the others: top-dose activity change, negative = H2O2 signal, actives largely listed as inhibitors. 40% of 150 active
HEK293 viability – counter-screen for GALK inhibitors: HEK293 cell cytotoxicity; shares compounds with Pol eta inh-1; HEK-293 viability, ATP luminescence (CellTiter-Glo), 24/48 h; Potency, µM (series often up to 46.1 µM), for inactives: top-dose activity change, negative = cytotoxicity, actives largely listed as inhibitors; 10% of 170 active; also: potency is read from the fitted curve at half-maximal effect; % is scaled to controls: 0 for no effect and ±100 for the full control effect
Pol kappa inh-2 – confirmation of human DNA polymerase kappa inhibitors. shares compounds with Pol eta inh-1. 76% of 920 active. Potency, µM, actives largely listed as inhibitors. purified Pol-kappa, fluorescent strand-displacement substrate; also: potency is read from the fitted curve at half-maximal effect
Pol eta inh-2 – confirmation of human DNA polymerase eta inhibitors; shares compounds with Pol eta inh-1; Pol eta primer extension, TAMRA/BHQ fluorescence, 10 min; Potency, µM, actives largely listed as inhibitors; 64% of 2,600 active; AID 720502; also: potency is read from the fitted curve at half-maximal effect
An asterisk follows results filed as active; ? = inconclusive; nt = no result given; ! = repeats disagree; [ ] = remark or other dose. Only some compounds are listed: those with a hit (about 2.8% of all), similar ones and a draw of the others. Unless noted, calls follow the shape of the dose curve; as a rule, active = well fitted curve in the direction sought with a large enough effect; inconclusive = small, poorly fitted or top-dose-only effect, or another doubt; inactive = no such curve, though single readings can be large; an effect the other way counts as inactive or inconclusive.

SMILES	Pol kappa inh-1	POLI inh	Pol eta inh-1	POLB inh	PI4K2A block	PI5P4K alpha inh	Pol eta inh-2	others
COc1ccc(C2=Nn3c(nnc3-c3ccccc3Cl)SC2)cc1OC1CCCC1	?	-29%	-4%	nt	0	nt	nt	Pol kappa inh-2=17*
Cc1cc2c(cc1C)C(=O)C(=O)N2	-13%	9%	-8%	nt	5	0	nt
Cc1ccnc2c(Cl)ccc(Cl)c12	10%	5%	nt	nt	nt	nt	nt
O=C(O)c1cc(NN=C2c3ccccc3-c3ccccc32)ccc1Cl	?	?	22µM*	50µM*	3	1	38*
CC1=C(C)CS(=O)N(S(=O)(=O)c2ccccc2)C1 (stereo not drawn)	-11%	?	-9%	7%	-13	nt	nt
O=C(O)COn1c(-c2ccccc2)nc2ccc([N+](=O)[O-])cc21	?	?	18µM*	35µM*	-2	?	?
Cc1ccccc1C1CC(=O)Oc2cc(C)c(Cl)c(C)c21 (stereo not drawn)	-15%	nt	nt	nt	nt	nt	nt
O=C(CCNS(=O)(=O)c1cccc(Cl)c1)OCC(=O)N1CCN(C(=O)c2ccco2)CC1	-33%	?	-7%	nt	6	-23	nt
O=[N+]([O-])c1c(Nc2ccc(O)cc2)cc(Cl)c2nonc12	-5%	3.5µM*	50µM*	-16%	-16	-24	?
O=C(CCNC(=O)c1ccc(Br)cc1)Nc1ccc(S(=O)(=O)N2CCOCC2)cc1	-10%	59%	-18%	nt	-3	1	nt
Cc1nnc(SCC2=C(C(=O)O)N3C(=O)C(NC(=O)Cn4nc(C(F)F)c(Cl)c4C)C3SC2)s1 (stereo not drawn)	50µM*	-62%	20µM*	25µM*	?	4	76*
COc1ccc(/C=N/Nc2nc(C(=O)O)cs2)cc1	?	20µM*	32µM*	?	1	-63*	?
COC(=O)c1oc2ccccc2c1NC(=O)/C=C/C(=O)O	2%	30%	-6%	-30%	5	3	nt	GALK confirm=0%;GALK redox cs=8%;HEK293 viability=14%
CCCCN(C)C(=O)C1CCC(Cn2c(=O)[nH]c3ccsc3c2=O)CC1 (stereo not drawn)	20%	?	-4%	-16%	4	nt	nt
O=C(NCCN1CCN(C(=O)NC2CCCCC2)CC1)NC1CCCCC1	0%	-1%	1%	-1%	-12	2	nt
CCOc1ccc(NS(=O)(=O)c2ccc3[nH]cc(C(=O)NCc4ccco4)c(=O)c3c2)cc1	-19%	?	79µM*	22µM*	-3	nt	nt	Pol kappa inh-2=?
Cc1ccn2c(NCc3ccco3)c(-c3ccccc3)nc2c1	-6%	?	nt	nt	nt	nt	nt
Cc1ccc([C@@H]2CC=C(C(=O)O)[C@H](c3ccc(C(C)(C)C)cc3)N2S(=O)(=O)c2ccc(C)cc2)cc1	-12%	?	89µM*	nt	-1	-23	nt	Pol kappa inh-2=?
COCCCn1c(Cc2csc(Nc3cccc(Cl)c3)n2)nnc1SCC(=O)OC	40µM*	22µM*	20µM*	25µM*	-1	nt	38*	Pol kappa inh-2=17*
COC(=O)C/C=N/N=C1/NC(=O)/C(=C/C(=O)O)S1	45µM*	14µM*	40µM*	40µM*	-21	-71*	48*
O=C1CSC(=S)N1/N=C/C=C/c1ccccc1	?	20µM*	14µM*	28µM*	-12	-63*	?
Oc1ccc(N=Nc2c(O)ccc3ccccc23)cc1	-7%	-2%	-8%	-14%	-11	nt	nt
CC1(C)CC(=O)C2=C(C1)NC(Nc1nc3ccccc3o1)=NC21CCCC1	0%	6%	-11%	2%	2	nt	nt	GALK confirm=?;GALK redox cs=-22%;HEK293 viability=1%
COc1cccc(S(=O)(=O)N(C)C[C@H]2OCc3cnnn3CCCC(=O)N([C@@H](C)CO)C[C@@H]2C)c1	nt	nt	2%	nt	-1	-13	nt
O=C(COC(=O)c1cnccn1)Nc1ncc(Cl)cc1Cl	-16%	?	22µM*	nt	-7	?	?
SMILES	Pol kappa inh-1	POLI inh	Pol eta inh-1	POLB inh	PI4K2A block	PI5P4K alpha inh	Pol eta inh-2	others
Cc1ccc(-c2cc(-c3ccccc3)c3c(N)c(S(C)(=O)=O)sc3n2)cc1	-21%	11%	-12%	-19%	-3	9	nt
CC(=O)N1CCN(c2ccc(NS(=O)(=O)c3ccc4c(c3)CC(=O)N4)cc2)CC1	nt	nt	nt	nt	nt	nt	?
COc1ccc(C(=O)N2c3ccc(C)cc3C(C)(c3ccccc3)CC2(C)C)cc1 (stereo not drawn)	-25%	22%	-22%	-15%	1	nt	nt
Cc1cc2c(SCC(=O)Nc3cccc(O)c3)ncnc2s1	89µM*	?	22µM*	nt	-2	-74*	76*	Pol kappa inh-2=21*
O=C(O)c1ccc2nc(-c3cc4cc(F)ccc4oc3=O)[nH]c2c1	5%[60.1 µM]	?	35µM*	35µM*	-5	nt	60*
Cc1cc(C(=O)COC(=O)c2ccccc2O)c(C)n1CC1CCCO1 (stereo not drawn)	-15%	41%	-22%	nt	-17	5	nt
O=C(CCCl)NCc1ccccc1	nt	nt	nt	nt	3	nt	nt
O=C1C=C(c2ccc(C(=O)O)cc2)C[C@@H](c2ccc3c(c2)OCO3)C1	-29%	?	?	nt	-9	?	?

Compound activity as filed in PubChem BioAssay.
